The results in this text go back to PubChem BioAssay (NCI).

Where “and” joins values, the source holds several entries; their conditions need not be identical. Identical values can stand only once. About 83,000 compounds went through this panel and 20% of them were active in at least one assay; those are over-represented in the sample as a whole.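 Cells were grown in 96-well plates and exposed to the test compound at a single concentration for 48 hours; results are reported as percent growth, with values below 10 considered active.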 Calls of active or inactive are those of the source.

The assay relates to PC-3 prostate. Briefly: NCI-60 one-dose screen, 48 h (100 = growth as untreated, 0 = no growth, -100 = all killed). Conditions: 10 µM. As to the method: Growth inhibition of the PC-3 human tumor cell line is measured as a screen for anti-cancer activity. Cells are grown in 96 well plates and exposed to the test compound for 48 hours. Compounds are tested at a single concentration, which is 10^-5 M for most compounds. The reported endpoint is percent growth (GI% or GIPRCNT), where numbers from 0 - 100% represent growth inhibition, and numbers from -100% - 0 represent cell death. For example, a value of 40 represents 60% growth inhibition. A value of 0 means no net growth occurred over the course of the experiment. A value of -40 indicates 40% of cells at the beginning of the experiment died by the end of the experiment. A value of -100 means all cells are dead at the end of the experiment.
NCI-60 Human Tumor Cell Lines Screen was performed using the standard one-dose NCI protocol, which is described in more detail at https://dtp.cancer.gov/discovery_development/nci-60/default.htm.
Compounds with GIPRCNT values below 10 were considered active. Activity score was based on GIPRCNT using the following formula: […]
Score is 0 for GIPRCNT values of 100 or above, 50 for GIPRCNT values of 0, and 100 for GIPRCNT values of -100.
For the molecule `O=C1C(=O)c2ccccc2-c2ccccc21`, the growth is -47% (active).

For the molecule `O=C(CBr)Nc1ccc(Cl)cc1`, the growth is 93.3% (inactive).

On to `O=[N+]([O-])/C=C/c1ccc(Cl)cc1[N+](=O)[O-]`, for which the growth is 46.4% (inactive).

For `O=[N+]([O-])c1ccc(Br)c([N+](=O)[O-])c1`, the growth was 91.8% (inactive).

Consider `NC(=O)c1cc([N+](=O)[O-])c(Cl)c([N+](=O)[O-])c1`, for which the growth is 62.2% (inactive).

In the case of `Cc1ccc(C(=O)C2C(c3ccccc3)N2C2CCCCC2)cc1` (stereo not given), the growth is 98% (inactive) and 83% (inactive).

For `C/C(=C\c1ccc(Cl)c(Cl)c1)[N+](=O)[O-]`, the growth was -35% (active) and 85.2% (inactive).

Take `O=c1[nH]c2ccccc2n1C1CCN(CCCC(c2ccc(F)cc2)c2ccc(F)cc2)CC1`: the growth was -21.4% (active) and 21.3% (inactive).

Take `CCCCCCCC[N+]12CN3CN(CN(C3)C1)C2`: the growth is 96.7% (inactive).

On to `O=C(CBr)Nc1ccccc1`, for which the growth is 95.2% (inactive).

Regarding `O=[N+]([O-])c1ccc(N(CCO)CCO)c2c1no[n+]2[O-]`, the growth is -5.95% (active).

With `CCOP(=O)(OCC)C(O)c1ccccc1Cl` (stereo not given), the growth is 98.3% (inactive).

Regarding `COS(=O)(=O)c1ccccc1`, the growth was 102% (inactive).

In the case of `CC(C)(C)OOC(=O)/C=C\C(=O)OOC(C)(C)C`, the growth was 95.4% (inactive).

As to `Cc1cc(C)c(C[N+](C)(C)C)c(C)c1C`, the growth is 14.3% (inactive).

On to `COc1cc([N+](=O)[O-])c2ncccc2c1[N+](=O)[O-]`, for which the growth is 66.4% (inactive).

In the case of `CC/C(=C/c1ccc(OC)cc1OC)[N+](=O)[O-]`, the growth was 50% (inactive).

Consider `O=C(O)c1cc(Cc2ccc(O)c(C(=O)O)c2)ccc1O` (tested in a mixture with another compound), for which the growth was -31.5% (active).

For the molecule `O=C1C=Cc2ccccc2C1=O`, the growth is 72.9% (inactive).

Regarding `COC(=O)C1C(O)C(C)C(O)C(C)/C=C\C=C(C)C(=O)Nc2c(C)c(OC(C)=O)c3c(c2O)C(=O)C(C)=C2OCOC(=C23)C(C)=CC(C)(O)C(O)C(C)C1O` (stereo not given), the growth was 48.8% (inactive).

On to `[Cl][Hg][c]1ccc2ccccc2c1`, for which the growth is -35.1% (active).

Turning to `COc1ccccc1[As]=[As]c1ccccc1OC` (stereo not given), the growth is -78.9% (active).

Turning to `CC(C)C1(NC(=O)C2CC3c4cccc5[nH]cc(c45)CC3N(C)C2)OC2(O)C3CCCN3C(=O)C(Cc3ccccc3)N2C1=O` (stereo not given), the growth was 81.1% (inactive).

In the case of `Cc1cc(C(C)(C)c2ccc(O)c(C)c2)ccc1O`, the growth is 123% (inactive).

`CN(C)CC1(N)C(=O)NC(=O)NC1=O`: the growth was 93.5% (inactive).

Take `COc1cc([C@@H]2c3cc4c(c(O)c3C[C@H]3COC(=O)[C@@H]32)OCO4)cc(OC)c1OC`: the growth is -0.628% (active).

As for `CC[C@@H](C)[C@@H]1NC(=O)C(NC(=O)C(CC(C)C)N(C)C(=O)C2CCCN2C(=O)C(C)O)C(C)OC(=O)C(Cc2ccc(OC)cc2)N(C)C(=O)C2CCCN2C(=O)C(CC(C)C)NC(=O)C(C)C(=O)C(C(C)C)OC(=O)C[C@H]1O` (stereo not given in full), the growth was -37.2% (active).

Consider `CC(Cc1ccc2c(c1)OCO2)NN` (stereo not given), for which the growth was 76.3% (inactive).

`C=C1C(=O)O[C@@H]2C[C@@H](C)[C@@H]3C=CC(=O)[C@@]3(C)[C@@H](O)[C@H]12`: the growth was -62% (active).

On to `COc1cc(/C=C/[N+](=O)[O-])cc(OC)c1OC`, for which the growth is 6.51% (active).

Take `O=S(=O)(F)c1ccc(Cl)cc1`: the growth is 91.4% (inactive).

In the case of `O=[N+]([O-])/C=C\c1ccc2c(c1)OCO2`, the growth was 83% (inactive).

Take `COc1ccc(/C=C\[N+](=O)[O-])cc1OC`: the growth is 68.9% (inactive) and 77.1% (inactive).

In the case of `N#CCc1ccccc1`, the growth is 96.9% (inactive).

In the case of `O=C1CCC(=O)N1SC(Cl)(Cl)Cl`, the growth is 91.2% (inactive).

As for `O=[N+]([O-])/C=C/c1ccc([N+](=O)[O-])cc1`, the growth is 43.4% (inactive) and 92% (inactive).

In the case of `O=[N+]([O-])c1ccc(N2CCOCC2)c2c1no[n+]2[O-]`, the growth is 10.9% (inactive).

Turning to `Cn1c(O)c(N=O)c(=O)n(C)c1=O`, the growth is 101% (inactive) and 95.1% (inactive).

As to `CC[C@@]1(O)C[C@H](OC2CC(N(C)C)C(O)C(C)O2)c2c(cc3c(c2O)C(=O)c2c(O)ccc(O)c2C3=O)[C@H]1C(=O)OC` (stereo not given in full), the growth was -57.4% (active).

In the case of `ClCc1ccc2ccccc2n1`, the growth is 92.1% (inactive).
